Results as given in PubChem BioAssay AID2685 (National Center for Advancing Translational Sciences (NCATS), 2010).
The whole screen tested about 320,000 compounds, of which about 2,100 (0.66%) were called active. Another 53% or so got no clear call; they are omitted. Calls come from the whole dose curve; as a rule, active = well fitted inhibition curve with a large enough effect in the signal ratio, with a control signal flat (not every such curve was filed as active); inconclusive = small, poorly fitted or top-dose-only effect, or effect the other way, or a change in a side signal; inactive = flat fitted curve, though single readings scatter; the % refers to the signal ratio. The full list was thinned out, with actives kept by preference.

Experiment: qHTS Assay for Lipid Storage Modulators in Drosophila S3 Cells;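 for cell number change: cells counted by Cell Tracker Red CMTPX staining in the red channel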
Settings: BODIPY lipid droplet fluorescence, 18-24 h, cells fed with added oleic acid; cell number change: measured here: cell count max response; series mostly up to 46.1 µM
Description: NIH Molecular Libraries Probe Production Centers Network [MLPCN] NIH Chemical Genomics Center [NCGC] MLPCN Grant: 1 R03 MH085686-01 Assay Submitter (PI): Beller, Mathias; Max-Planck-Institut fur Biophysikalische Chemie NCGC Assay Overview: Storing lipids as a reservoir for energy or the anabolism of elementary metabolites is a common feature of probably all cells and is conserved from bacteria to humans. The universal cellular lipid storage organelle is the so-called lipid storage droplet (LD). Although ubiquitous, LDs share a simple structure composed of a hydrophobic core that harbors the storage lipids, which is shielded by a droplet-specific phospholipid monolayer to which proteins are attached. The current model of LD biogenesis involves an incorporation of the lipid core into the membrane leaflets of the endoplasmic reticulum (ER) followed by a subsequent budding-like maturation of a LD, which ultimately pinches off. Once released, LD volume can increase by localized lipogenesis or fusion of existing droplet. Storage lipids are re-mobilized enzymatically by lipase activity. Lipase regulation in the adipocyte is heavily studied and involves multiple components including catecholamine signaling, the LD-associated proteins Perilipin and comparative gene identification (CGI-58) and at least two lipases named hormone sensitive lipase (HSL) and adipocyte triglyceride lipase (ATGL). LD regulation outside of the adipocyte is poorly understood and only few components are known. However, there is an urgent need to learn more about ectopic fat depots as mislocalized storage of lipids, for example in the liver or muscle, is an eminent health problem associated with insulin resistance or the metabolic syndrome. We developed a laser-scanning cytometer assay to enable 1,536-well screening and combined the results of the small molecules screen with an RNAi database based on lipid storage.
Triacsin C (Sigma-Aldrich T-4540), an inhibitor of long-chain fatty acyl CoA synthetase that blocks synthesis of triglycerides, was used as a positive control for lipid under-storage. A total of 23 nL of compound solution of different concentrations were transferred to the assay plates using a Kalypsys pin tool equipped with a 1,536-pin array containing 10-nL slotted pins (FP1S10, 0.457-mm diameter, 50.8 mm long; V&P Scientific). One microliter of oleic acid (400 uM) was added, and the plate was lidded with stainless steel rubber gasket lined lids containing pinholes. […] Fluorescence was detected by excitation of the fluorophores with a 488-nm laser on an Acumen Explorer (TTP Lab Tech). The total intensity in channel 2 (500-530 nm) reflected lipid droplet accumulation. Cells were detected using channel 3 (575-640 nm) with 5-um width and 100-um depth filters. The ratio of the number of objects in PMT channel 2 over the number of objects in PMT channel 3 was also calculated. Percent activity was computed relative to an internal control (100% inhibited lipid droplet deposition due to the presence of 20 uM Triacsin C), which was added to 32 wells/plate.
Potency is the fitted concentration of half-maximal effect.

Row | Compound | Potency | cell number change [%]
1 | Cc1ccc(-c2cc(C(=O)NCCCN3CCCC3)c3ccccc3n2)cc1C | inactive | 
2 | CCN1CCCC1CNC(=O)c1cn(C)c2ccc(S(=O)(=O)N3CCCCCC3)cc2c1=O (stereo unspecified) | inactive | 3.92
3 | Cc1cc(C)c(S(=O)(=O)N2CCN(S(=O)(=O)N3CCOCC3)CC2)c(C)c1 | inactive | 9.13
4 | COc1c(Cl)cnn(-c2ccccc2)c1=O | inactive | -2.85
5 | CCn1c(CSCc2ccc(F)cc2)nnc1SCC(=O)NCc1ccccc1 | inactive | 
6 | CCCCCCNC(=O)c1cc(-c2ccco2)nc2ccccc12 | inactive | -17.2
7 | O=C(Oc1ccc(=O)n(-c2ccccc2)n1)c1cccc(Cl)c1 | inactive | -1.38
8 | Cc1nc(Cl)sc1C(=O)Nc1cccc(Cl)c1 | inactive | 2.35
9 | CCOC(=O)c1ccc(CNC(=O)C(Cc2c[nH]c3ccccc23)NC(C)=O)o1 (stereo unspecified) | inactive | 
10 | Cc1ccc(-n2c(C)nnc2SCC(=O)N2CCc3ccccc3C2)cc1 | inactive | -10.8
11 | N=c1c(S(=O)(=O)c2ccc(Cl)cc2)cc2c(=O)n3ccccc3nc2n1C1CCCC1 | 13 µM (active) | 
12 | CCc1cc2c(-c3ccccc3)cc(=O)oc2cc1OC(C)C(=O)NCC1CCC(C(=O)O)CC1 (stereo unspecified) | inactive | 17.8
13 | C=CCNC(=O)c1onc(CSc2nc3ccccc3[nH]2)c1C(=O)NCC=C | inactive | -6.29
14 | O=[N+]([O-])c1cccc(-c2nc(-c3ccccc3)c(-c3cccs3)[nH]2)c1 | inactive | -14.7
15 | COc1cc(/C=C2\C(=N)N3N=CSC3=NC2=O)ccc1OS(=O)(=O)c1ccccc1[N+](=O)[O-] | inactive | -11.4
16 | CN(C)S(=O)(=O)Nc1cc(Cl)cc(Cl)c1 | 18.4 µM (active) | -41.2
17 | CC(C)n1c(N2CCN(C(=O)NCc3ccccc3)CC2)nc2ccccc21 | inactive | -4.04
18 | CC1CCC(=O)N(CCSc2ccccc2)CC1 (stereo unspecified) | inactive | 
19 | O=S(=O)(NCc1ccccn1)C(F)(F)F | inactive | 15.5
20 | COc1ccccc1NC(=O)CCNS(=O)(=O)c1ccc2c(c1)CC(C)N2C(=O)C1CC1 (stereo unspecified) | inactive | 3.62

Row | Compound | Potency | cell number change [%]
21 | Cc1nc2nc[nH]n2c(=O)c1CCOC(=O)c1c(F)cccc1F | inactive | -14
22 | COC(=O)C(NC(=O)c1ccccc1C)(Nc1ncc(S(=O)(=O)c2ccc([N+](=O)[O-])cc2)s1)C(F)(F)F (stereo unspecified) | inactive | -2.46
23 | COC(=O)Nc1c(C(=O)OC)cc(OC)c(OC)c1OC | 16.4 µM (active) | -8.23
24 | CN(C)S(=O)(=O)N1CCN(C(=O)N2CCOCC2)CC1 | 5.8 µM (active) | -2.73
25 | N#CC[C@H](Cc1ccccc1)N1CC[C@@H](NC(=O)OCc2ccccc2)CCC1=O | inactive | 8.98
26 | Cc1ccccc1COC(=O)c1nn(-c2ccccc2)nc1N | inactive | 3.63
27 | O=c1cc(CN2CCOCC2)c2cc(Cl)c(O)cc2o1 | inactive | -11.3
28 | CC(C)(C)NCC(O)COc1c(F)cc(Br)cc1F (stereo unspecified) | 29.1 µM (active) | -21.9
29 | O=C(c1ccccc1)c1nc2c(n1O)CCCCC2 | inactive | 
30 | CCCNC(=O)c1cn(CC)c2cc(N3CCN(C(=O)c4ccco4)CC3)c(F)cc2c1=O | 16.4 µM (active) | -23.8
31 | Cc1ccc(CN2CCN(Cc3cnc(N4CCOCC4)s3)CC2CCO)cc1 (stereo unspecified) | inactive | -2.17
32 | Cc1ccc(OCc2ccc(C(=O)NCC3CCCO3)cc2)cc1C (stereo unspecified) | 10.3 µM (active) | -8.64
33 | COCC(=O)Nc1ccc(S(=O)(=O)Nc2cc(C)nc(C)n2)cc1 | 32.6 µM (active) | -33.4
34 | Cc1ccc(C(=O)Nc2ccc(C(=O)N3CCCCC3)cc2)o1 | inactive | 
35 | Cc1c(C(=O)NCCCN2CCOCC2)oc2ccc(S(=O)(=O)N3CCOCC3)cc12 | inactive | 20.6
36 | COc1cccc(-c2csc3nc[nH]c(=O)c23)c1 | 20.6 µM (active) | 
37 | CCOC(=O)C1CCCN(S(=O)(=O)c2ccc(Br)s2)C1 (stereo unspecified) | inactive | -14.8
38 | O=C(/C=C/c1cccc([N+](=O)[O-])c1)N1CCN(c2ccc(F)cc2)CC1 | 20.6 µM (active) | 2.7
39 | COc1cc(C2NC(=O)NC(C)=C2C(C)=O)cc(OC)c1OC (stereo unspecified) | inactive | 0.318
40 | O=C(Nc1ccc(Cl)cc1)C1CCC(=O)N1Cc1ccccc1Cl (stereo unspecified) | inactive | -16.5

Row | Compound | Potency | cell number change [%]
41 | O=S(=O)(NC1CCCC1)c1ccc(S(=O)(=O)NC2CCCC2)cc1 | inactive | 5.07
42 | Cc1[nH]c2ccccc2c1C(c1ccccn1)N1CCC(C(N)=O)CC1 (stereo unspecified) | inactive | -13.7
43 | CC(C)N1CCc2c(sc(NC(=O)c3ccc(S(=O)(=O)N(C)CC4CCCO4)cc3)c2C(N)=O)C1 (stereo unspecified) | 7.31 µM (active) | -19.4
44 | CCC(C)OC(=O)C1=C(C)OC23OC(N)=C(C#N)C12C(=O)c1ccccc13 (stereo unspecified) | inactive | 2.42
45 | CCN1C(=O)/C(=c2\sc3nc(=O)c(Cc4ccccc4)nn3c2=O)c2ccccc21 | inactive | 6.19
46 | CCS(=O)(=O)CCSc1nc(C)cc(C)c1C#N | inactive | 5.68
47 | Cc1ccc(OCCOCCn2ccnc2)c(Br)c1 | inactive | -17
48 | O=C(O)C1CC=CCC1C(=O)Nc1ccc(S(=O)(=O)N2CCCc3ccccc32)cc1 (stereo unspecified) | 23.1 µM (active) | 4.45
49 | CCCn1c(N)c(N(CCOC)C(=O)/C=C/c2ccc(C(=O)OC)cc2)c(=O)[nH]c1=O | inactive | -4.64
50 | CCOCCCNC(c1ccccc1)c1ccncc1 (stereo unspecified) | inactive | 7.02
51 | CCCn1c(NC(=O)c2ccc([N+](=O)[O-])o2)nc2ccccc21 | 6.51 µM (active) | -9.34
52 | CC(=O)N(CCC(c1ccco1)C(C)C)Cc1ccc(OC(C)C)cc1 (stereo unspecified) | inactive | -2.37
53 | COc1cccc(/C=C2\SC(=S)N(c3cccnc3)C2=O)c1OC | inactive | 12.9
54 | Cc1ccc(C(=O)c2c(NC(=O)c3cccnc3)sc3c2CCCC3)cc1 | inactive | 17.7
55 | O=C(Cn1cc([N+](=O)[O-])cn1)Nc1nc2ccccc2s1 | inactive | 
56 | CCn1c(SCC(=O)NC2CCCC2)nnc1-c1c[nH]c2ccccc12 | inactive | 30
57 | COc1cc(Cl)nn(-c2ccccc2)c1=O | inactive | 0.264
58 | COc1ccc(NC2CCCN(C(=O)c3ccncc3)C2)cc1 (stereo unspecified) | inactive | -9.17
59 | O=C1c2cccc3cccc(c23)C(=O)N1c1cccnc1 | inactive | -10.8
60 | COc1ccc(OC)c(N(CC(=O)NCCSCc2ccco2)S(=O)(=O)c2ccc(OC)c(OC)c2)c1 | inactive | -16.6
